Records with an inconclusive call do not appear. Entries that show only a call come without a potency. The source made the active and inactive calls. Calls come from the whole dose curve; as a rule, active = well fitted activation curve with a large enough effect; inconclusive = small, poorly fitted or top-dose-only effect; inactive = flat fitted curve, though single readings scatter. Peptide text beside a SMILES is read from it. * marks the point of attachment. Octanoyl = CCCCCCCC(=O)*
Test: qHTS for H2AX Agonists against the NCATS CANVASS Library (AID 1347378)
Settings: CHO-K1 H2AX phosphorylation, HTRF TR-FRET, 3 h; series mostly up to 76.9 µM
From the text: Natural products and their derivatives continue to be wellsprings of nascent therapeutic potential. However, many laboratories have limited resources for biological evaluation, leaving their previously isolated or synthesized compounds largely or completely untested. To address this issue, the Canvass library of natural products was assembled (https://tripod.nih.gov/canvass), in collaboration with academic and industry researchers, for quantitative high-throughput screening (qHTS) across a diverse set of cell-based and biochemical assays. The pure (>85% purity by liquid chromatography/mass spectrometry [LC/MS]) Canvass library of 346 natural products were submitted by 45 academic laboratories and companies around the world. We collected pure natural products to circumvent deconvolution and structure elucidation due to time and resource limitations. The library was formatted into 1536-well plates and evaluated in 50 qHTS (in an 11-pnt concentration series) bioassays with broad scope of disease-relevant mechanisms. The resulting data set from 50 different assays was then systematically analyzed to identify overall trends and specific natural products with interesting biological activities. Reported herein are the results of each individual qHTS and their corresponding assay protocol. This assay determines the levels of phospho-H2AX in cell lysates of Chinese hamster ovary CHO cells. It is based on time resolved fluorescence resonance energy transfer (TR-FRET). Two anti-H2AX antibodies are labeled with europium cryptate and d2, respectively. The increase of FRET levels is proportional to the concentration of phosphorylated H2AX. The results were expressed as the ratio of 665/615 nm emissions. National Center for Advancing Translational Sciences (NCATS), Rockville, MD National Institute of Health (NIH), Bethesda, Maryland
H2AX assay protocol: The CHO-K1 cells suspended in culture medium containing 10% FBS were dispensed at 1000 cells/ 3 ul/well in 1536-well white wall/solid bottom plates (Greiner Bio-One North America, NC) using a Multidrop Combi (Thermo Fisher Scientific Inc., Waltham, MA). After the assay plates were incubated at 37C overnight, 23 nl of compounds at 15 concentrations (from 5-48 columns) or positive control (from 1 to 4 columns) were transferred to the assay plates using a Pintool station (Wako, San Diego, CA) into each well resulting in a final DMSO concentration of 0.76%. After 3hr incubation at 37C, 1 uL/well Supplemented Lysis buffer (diluted 100 fold blocking reagent in lysis buffer) (HTRF Phospho-H2A.X (S139) Assay kit from Cisbio US Inc., Bedford, MA) was added using a Flying Reagent Dispenser (FRD) (Aurora Discovery, CA). After 10sec spin at 1000 rpm in a plate centrifuge, the assay plates were incubated at room temperature for 30 min. Then followed by the addition of 1 uL/well detection buffer (containing a mixture of two antibodies, one labeled with cryptate, Anti pH2AX (S139)-K and another labeled with d2, Anti H2AX-d2) using FRD. After incubation at room temperature for 24 hr, the time resolved fluorescence at excitation 320 nm and emissions at 665 nm and 620 nm was measured using an Envision plate reader (PerkinElmer, Waltham, MA).
With CCCCCCCCCCCCCCCC(=O)OC/C=C(\C)CCCC(C)CC(C)C(C)C (stereo not given) the Potency was “inactive”.
In the case of CC[C@@H]1C[C@@]2(CC)OC(=O)[C@@]3(CC)OC(=O)[C@@H]1[C@@H]23, the Potency is reported as “inactive”.
In the case of O=c1cc(-c2ccc(O)c(O[C@@H]3O[C@H](CO)[C@@H](O)[C@H](O)[C@H]3O)c2)oc2cc(O[C@@H]3O[C@H](CO)[C@@H](O)[C@H](O)[C@H]3O)cc(O)c12, the Potency is reported as “inactive”.
In the case of O=Cc1ccc2n1C[C@@]1(OC2)O[C@H](CO)[C@@H](O)[C@@H]1O, the Potency is reported as “inactive”.
In the case of CC(=O)[C@@H]1[C@@H](O)C[C@H]2[C@]3(C)CC[C@H]4C(C)(C)CCC[C@]4(CO)[C@H]3C[C@H]3OC(=O)[C@@H]1[C@@]32C, the Potency is reported as “inactive”.
With O=C(O)[C@@]12CO[C@@]3(O)C4CCN(CC[C@H]31)[C@H]4c1c2[nH]c2ccccc12 the Potency was “inactive”.
With C=C(C)[C@@H]1CC[C@]2(C)CC[C@]3(C)[C@H](CC[C@@H]4[C@@]5(C)CC[C@H](O)C(C)(C)[C@@H]5CC[C@]43C)[C@@H]12 the Potency was “inactive”.
With C=C1[C@H]2CC[C@@]3(C=CC(=O)[C@@](C)(CCC(=O)Nc4c(O)ccc(C(=O)O)c4O)C3C2)[C@H]1O (stereo not given in full) the Potency was “inactive”.
In the case of Oc1ccc(C2c3c(O)cc(O)cc3[C@@H]3C(c4ccc(O)cc4)c4c(O)cc(O)cc4[C@H]23)cc1 (stereo not given in full), the Potency is reported as “inactive”.
In the case of C/C=C/C=C/C1(O)C2C=C3C(=O)CC45C(=O)C(O)=C(C)C(=O)C4C1C1(C(=O)C(O)=C(C)C(=O)C351)C2C (stereo not given), the Potency is reported as “inactive”.
In the case of CC1(C)C=Cc2c(ccc3c2OC[C@@H](c2ccc(O)cc2O)C3)O1, the Potency is reported as “inactive”.
In the case of C=C1C(=O)C[C@H]2C[C@@H]1[C@]2(C)CCC=C(C)C, the Potency is reported as “inactive”.
In the case of CC(=O)NC[C@@H]1O[C@H](CC/C=C(C)/C(C)=C/C=O)[C@H](C)C[C@H]1O, the Potency is reported as “inactive”.
In the case of CCC[C@@H](C)/C=C(\C)[C@H](O)[C@H](C)/C=C/CC[C@@H](O)[C@H](C)[C@H](O)[C@H](C)[C@H](O)[C@H](C)[C@H]1O[C@H]([C@H](C)C(=O)O)CC[C@@H]1C, the Potency is reported as “inactive”.
For C/C=C/c1cc(OC)c2c(c1)[C@@H](C)[C@H](c1ccc(O)c(OC)c1)O2, the Potency was “inactive”.
In the case of CC1C(=O)C23CCC1C[C@@]21O[C@H]2C(C)(C)C=CC(=O)[C@@]23COC1=O (stereo not given in full), the Potency is reported as “inactive”.
In the case of Oc1ccc([C@H]2Oc3ccc(/C=C/c4cc(O)cc(O)c4)cc3C2c2cc(O)cc(O)c2)cc1 (stereo not given in full), the Potency is reported as “inactive”.
With C[C@H]1C[C@@H]([C@@H]2CC[C@]34O[C@H](CC[C@@]35C[C@H](C)C(=O)O5)CN24)OC1=O the Potency was “inactive”.
For C[C@@]12C[C@@H](C[C@H]3C(=O)O[C@@H](c4ccoc4)[C@H](OC(=O)c4ccccc4)[C@@H]31)OC2=O, the Potency was “inactive”.
In the case of C[C@@H]1O[C@@H](O[C@@H]2[C@@H](O)[C@H](O[C@@H]3[C@@H](O)[C@@H](O)C(O[C@H]4[C@H](OC(=O)[C@]56CCC(C)(C)C[C@H]5C5=CCC7[C@@]8(C)C[C@H](O)[C@H](O[C@@H]9C[C@H](CO)[C@@H](O)[C@H](O)[C@H]9O)[C@@](C)(CO)C8[C@H](O)C[C@@]7(C)[C@]5(C)CC6)OC[C@H](O)[C@@H]4O)O[C@H]3C)OC[C@H]2O)[C@H](O)[C@H](O)[C@H]1O (stereo not given in full), the Potency is reported as “inactive”.
In the case of CC12C[C@]3(O)O[C@@H](O1)[C@]1(COC(=O)c4ccccc4)[C@@H]3CC21OC1OC(CO)C(O)C(O)C1O (stereo not given in full), the Potency is reported as “inactive”.
In the case of O=c1cc(-c2ccc(O)cc2)oc2c([C@@H]3OC(CO)[C@H](O)[C@@H](O)[C@H]3O)c(O)cc(O)c12 (stereo not given in full), the Potency is reported as “inactive”.
For O=C1c2c(O)cc(O)cc2O[C@@H](c2ccc(O)cc2)[C@@H]1c1c(O)cc(O)c2c(=O)cc(-c3ccc(O)c(O)c3)oc12, the Potency was “inactive”.
With CC1=CC2=C[C@H](C)C[C@@]23OC(=C(C)C3=O)CC(C)(C)/C=C/C1=O the Potency was 1.72 µM (active).
In the case of C1=C2CCCN[C@@H]2[C@@H]2CCN3CCCC[C@@H]3[C@H](C1)C2, the Potency is reported as “inactive”.
For CNc1ccc(Cl)cc1C(=O)OC[C@]1(C)[C@H]2CC[C@]3(C)[C@@H](C[C@@H](OC)[C@H](C)[C@H]3C3=C(O)C(=O)OC3O)[C@]2(C)CC[C@H]1O (stereo not given in full), the Potency was “inactive”.
For CN1CC[C@]2(c3cccc4c3N[C@@H]3N(C)CC[C@]43[C@@]34CCN(C)[C@@H]3Nc3c([C@]56CCN(C)[C@H]5Nc5ccccc56)cccc34)c3ccccc3N[C@H]12, the Potency was 13.7 µM (active).
With OCc1ccc2ocnc2c1 the Potency was “inactive”.
For C=C1C[C@@]23C=CC(=O)[C@@](C)(CCC(=O)Nc4c(OC5O[C@H](CO)[C@@H](O)[C@H](O)[C@H]5O)ccc(C(=O)O)c4O)C2C[C@@H]1CC3 (stereo not given in full), the Potency was “inactive”.
In the case of C=C[C@]1(C)CC[C@@H]([C@H](C)C(=O)/C=C/C(C)C)O1, the Potency is reported as “inactive”.
For C/C(=C\[C@H](C)C(=O)CCCC1CC(=O)NC(=O)C1)C(O)[C@@H](C)[C@H](O)C/C=C/CC/C=C/C(=O)O (stereo not given in full), the Potency was “inactive”.
For C[C@@H]1C(=O)[C@]23CC[C@H]1C[C@]21O[C@H]2C(C)(C)C=CC(=O)[C@@]23COC1=O, the Potency was “inactive”.
In the case of COc1cc(/C=C2/C(=O)N(c3ccc(O)cc3C(=O)O)[C@H](c3ccc(O)c(OC)c3)C2C(=O)Nc2ccc(O)cc2C(=O)O)ccc1O (stereo not given in full), the Potency is reported as “inactive”.
In the case of CO[C@@H]1[C@H](O)[C@@H](C)O[C@@H](OC[C@@H]2C(C)OC(=O)/C=C/[C@H](C)C(O[C@@H]3O[C@H](C)CC4(OC(=O)O[C@@H]4C)C3O)[C@@H](C)CC(C)C(=O)CC[C@H]3OC23)[C@@H]1OC (stereo not given in full), the Potency is reported as “inactive”.
For C=C(C)C(=O)O[C@H]1C[C@H](C)[C@@H](OC(C)=O)CC[C@@]2(C)O[C@@H]2[C@H]2OC(=O)C(COC(C)=O)=C12, the Potency was “inactive”.
With COc1cc(O)c2c3c(c(O)cc(C)c13)C(=O)OC2 the Potency was “inactive”.
For CCCCCCCC(=O)N[C@@H](CC(C)C)C(=O)N[C@H](C=O)CCC(=O)O (Octanoyl-Leu-Glu-aldehyde), the Potency was “inactive”.
In the case of COc1ccc2oc3c(OC)c(OC)c(OC)c(OC)c3c(=O)c2c1, the activation is reported as -1.65% [at 15.3 µM] (inactive).
In the case of C=C1C[C@@]23C=CC(=O)[C@@](C)(CCC(=O)Nc4c(O)ccc(C(=O)O)c4O)C2C[C@@H]1C(O)C3 (stereo not given in full), the Potency is reported as “inactive”.
For COc1ccc(CCCc2cc(O)c(OC)c(O)c2)c(O)c1O, the Potency was “inactive”.

— PubChem BioAssay (NCATS)
Potency is the fitted concentration of half-maximal effect.
